Source: PubChem BioAssay AID488969 (Vanderbilt High Throughput Screening Facility, 2010)
Whole data set: some 110,000 compounds, median “z-score” near -0.1, cut for the highest 2% near 2. The entries come from a sample that favours the highest values as a whole. Activity calls are given as the source filed them.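 How the source made its calls: active means z-score in the third read window above 3 or below -3; inactive means the rest.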

Each molecule was assayed against Metabotropic glutamate receptor 8 (Rattus norvegicus) (UniProt P70579) (assay: mGluR8 Gi/Go-coupled signaling modulation – cell-based, rat, thallium flux, HTS, primary screen (AID 488969)). Conditions: HEK293 rat mGluR8, GIRK (G protein-gated inwardly rectifying potassium channel) thallium flux, FluoZin2; at 10 µM; stronger effect = higher value; submaximal glutamate (EC20) added with thallium.
Chain of Metabotropic glutamate receptor 8 (Rattus norvegicus) (P70579 whole entry, looked up): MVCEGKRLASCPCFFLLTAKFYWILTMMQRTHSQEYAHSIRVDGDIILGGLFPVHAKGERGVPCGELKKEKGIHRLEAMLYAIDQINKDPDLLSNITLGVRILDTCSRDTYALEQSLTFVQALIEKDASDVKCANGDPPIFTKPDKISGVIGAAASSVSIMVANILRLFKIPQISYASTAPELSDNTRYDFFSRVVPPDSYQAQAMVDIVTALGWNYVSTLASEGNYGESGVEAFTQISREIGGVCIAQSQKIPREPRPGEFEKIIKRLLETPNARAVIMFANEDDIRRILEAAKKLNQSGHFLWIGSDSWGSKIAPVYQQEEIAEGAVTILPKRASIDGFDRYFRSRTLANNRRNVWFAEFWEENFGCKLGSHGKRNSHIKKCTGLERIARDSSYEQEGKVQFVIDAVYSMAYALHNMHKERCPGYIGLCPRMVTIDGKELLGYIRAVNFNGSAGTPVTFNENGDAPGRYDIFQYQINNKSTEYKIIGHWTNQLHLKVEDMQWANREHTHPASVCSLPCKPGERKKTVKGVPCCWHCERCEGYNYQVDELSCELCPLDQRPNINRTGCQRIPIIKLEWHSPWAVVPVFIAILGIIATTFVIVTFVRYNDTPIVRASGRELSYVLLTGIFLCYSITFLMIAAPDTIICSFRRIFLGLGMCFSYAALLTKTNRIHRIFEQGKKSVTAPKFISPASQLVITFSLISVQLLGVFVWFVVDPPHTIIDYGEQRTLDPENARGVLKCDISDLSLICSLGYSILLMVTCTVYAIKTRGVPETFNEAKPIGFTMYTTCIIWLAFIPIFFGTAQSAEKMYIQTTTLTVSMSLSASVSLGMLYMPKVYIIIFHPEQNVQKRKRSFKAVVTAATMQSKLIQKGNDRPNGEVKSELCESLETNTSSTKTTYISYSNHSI

Structure (SMILES)	z-score
CC(=O)Nc1ccc(NC(=O)CSc2ccc(C)cc2)cc1	0.00682
CC(=O)c1cccc(NC(=O)Cn2cc3c(n2)CCCC3)c1	-0.279
COc1ccc(OC)c(Nc2ncnc3c2cnn3-c2ccccc2)c1	-0.143
CCOC(=O)c1c(NC(=S)NCCc2ccccc2)sc2c1CC(C(C)C)OC2 (stereo unspecified)	3.42 (active)
O=S(=O)(c1ccc(NC(=S)Nc2ccc3c(c2)OCO3)cc1)N1CCOCC1	0.154
O=c1c2ccccc2[nH]c(=S)n1Cc1cccs1	2.21
CCC(=O)N1CCN(c2ccccc2NC(=O)COc2cccc(C)c2)CC1	13 (active)
COc1ccc(CN(CCC#N)C(=S)NC(=O)c2ccccc2)cc1	4.49 (active)
COc1cc2c(C)nc3onc(-c4ccccc4)c3c2cc1OC	-0.241
O=C(Cn1nnc(-c2ccccc2)n1)NCc1ccco1	0.185
CCOc1ccc(OCC)c(-c2c(=O)n(OCc3ccccc3Br)c3ccccc3[n+]2[O-])c1	1.8
S=C(NN=C1CCCCCC1)Nc1ccc(Cl)cc1	9.7 (active)
CC12CC3(C)CC(C)(C1)CC(C(=O)NC(=S)N1CCOCC1)(C2)C3	8.61 (active)
CC(C)(C)NC(=O)Cn1nnc(-c2ccc(Cl)cc2)n1	-0.11
CCCC(=O)NC(=S)Nc1ccccc1C(=O)OC	0.0764
Cc1c(N2C(=O)CS/C2=N\N=C\c2ccc(Br)cc2)c(=O)n(-c2ccccc2)n1C	-0.286
COC(=O)CSc1cnc2ccccc2n1	0.141
O=C(NCCCN1CCCCC1)c1ccc2c(=O)n(CCc3ccccc3)c(=O)[nH]c2c1	1.16
COc1cccc(C(=O)CN2CCN(S(=O)(=O)c3ccc(Br)cc3)CC2)c1	-0.472
Cc1cccc(OC(C)C(=O)N2CCCc3ccccc32)c1 (stereo unspecified)	-0.141
COC(=O)c1cc(OC)c(OC)cc1NC(=O)Nc1ccc(OC)cc1	-0.0386
NS(=O)(=O)c1ccc(Cc2ncc(C(F)(F)F)cc2Cl)s1	1.4
CCOC(=O)N1CCN(C(=O)NC23CC4CC(CC(C4)C2)C3)CC1	-0.174
O=S(=O)(/N=C(/Nc1ccc(F)c(F)c1F)c1ccccc1)c1ccccc1	-0.125

Structure (SMILES)	z-score
CCCCCNc1nc(-c2ccccc2)cs1	3.86 (active)
CCC(=O)NCC(=O)OCC(=O)c1ccccc1	-0.0257
O=C(Oc1c(Cl)cc(Cl)c2cccnc12)c1cccs1	2.7
S=C(Nc1ccc(OCc2ccccc2)cc1)Nc1cccc(Cl)c1Cl	0.844
CCCCC(=O)Nc1ccc(C(=O)NNC(=O)c2ccc(C)c(Br)c2)cc1	-0.00519
O=C1c2oc3ccc(Cl)cc3c(=O)c2C(c2ccco2)N1CCN1CCOCC1 (stereo unspecified)	0.841
O=C(Nc1ccc(Cl)cc1)NC1CCCCC1Cc1ccco1 (stereo unspecified)	7.39 (active)
CCc1nc(Nc2ccc(OC)c(OC)c2)c2nnn(Cc3ccccc3Cl)c2n1	0.049
Cc1ccc(-c2nnn(CC(=O)NC3CCN(Cc4ccccc4)CC3)n2)cc1	0.381
CCCC1COC(Cn2cncn2)(c2ccc(C)cc2)O1 (stereo unspecified)	10.6 (active)
CCn1nc2cc(C(=O)NCCc3cccs3)ccc2c1OC	-0.218
COc1cccc(C2C=C(Nc3ccccc3)C(=O)N2c2ccccc2)c1 (stereo unspecified)	-0.22
O=S(=O)(NCCc1csc(-c2cccnc2)n1)c1ccc2c(c1)OCCO2	-0.0667
N#Cc1c(-c2ccc(C(F)(F)F)cc2)cc(-c2ccccc2)[nH]c1=S	1.24
Cc1ccc([N+](=O)[O-])cc1NC(=S)NC(=O)c1ccco1	7.69 (active)
CCOc1ccc(CCNC(=O)C2CCN(c3nnc(-n4cccc4)s3)CC2)cc1OCC	-1.57
CC(C)c1ccc(-c2c(C#N)c(N)nc(SCC(=O)N3CCCCC3)c2C#N)cc1	-0.019
CC1CCN(c2ccc(NC(=S)NC(=O)c3ccc(-c4cccc([N+](=O)[O-])c4)o3)cc2)CC1	-0.0494
COc1cc2c(cc1Cl)/C(=C\CCN(C)C)c1ccccc1S2	-0.852
CCn1c(=O)c(C(=O)NCCCO)c(O)c2ccccc21	3.51 (active)
COc1ccc(S(=O)(=O)N2CCC(C(=O)N3CCN(c4ccccc4OC)CC3)CC2)cc1	-0.274
CCCCc1ccc(-c2nc(N)n[nH]2)cc1	2.99
CCCc1cc(-c2nc(-c3ccc(Br)cc3)cs2)ccn1	0.0465
c1ccc(-c2nc(-c3ccncc3)no2)cc1	-0.104

Structure (SMILES)	z-score
CCOC(=O)N1CCN(CC(O)COCc2ccc(OC)c(OC)c2)CC1 (stereo unspecified)	0.0416
N#Cc1ccc(N2CCc3ccccc3C2)c([N+](=O)[O-])c1	0.175
Cc1cc(N2CCOCC2)n2ncc(-c3ccccc3)c2n1	-0.401
C=CCc1c(C)nc(SC)nc1Nc1ccccc1	-0.563
Cc1ccc(-n2c(-c3ccccc3)n[nH]c2=S)cc1	0.357
Cc1nc2sccn2c(=O)c1Cl	0.324
CCN(CC)C(=O)C(Sc1ccccc1)c1ccccc1 (stereo unspecified)	0.926
COC(=O)c1ccccc1NC(=S)NC(=O)c1cccc2ccccc12	0.972
CC1=NN(C(N)=S)C(=O)C1N=Nc1c(C)cc(C)cc1C (stereo unspecified)	0.119
CC(Nc1nc(N2CCCCC2)nc2ccccc12)c1ccccc1 (stereo unspecified)	-2.21
C=CCNC(=O)c1ccc(-c2nc(-c3ccc(Cl)c(Cl)c3)cs2)cc1	-0.148
CC(OC(=O)CCc1nc2ccccc2c(=O)[nH]1)C(=O)NC1CCCC1 (stereo unspecified)	-0.356
Cc1ccc2ccc(S(=O)(=O)n3nc(C)cc3C)cc2c1	-0.75
CC(=O)Nc1ccc(NC(=O)COC(=O)Cc2cccs2)cc1	-0.0463
Cc1cccc(-c2nc(=S)c3c(o2)CCCC3)c1	0.856
CCOc1ccc(Cl)cc1CNCCNCCO	0.172
CNS(=O)(=O)c1ccc(NC(=O)c2nc3nc(C)cc(C(F)F)n3n2)cc1	-0.548
O=C(Cc1ccc([N+](=O)[O-])cc1)Nc1nnc(C2CC2)s1	1.17
CCc1nc2c(sc3nc4c(cc32)COC(C)(C)C4)c(=O)n1Cc1ccccc1	-0.115
O=C1OCCC1Sc1nnc(-c2ccc(Cl)cc2)n1Cc1ccccc1 (stereo unspecified)	-0.478
CN(C)/C=N/C(=S)Nc1ccc(Br)cc1F	1.46
O=C1c2ccccc2C(O)N1c1ccc(Cl)cc1 (stereo unspecified)	-0.698
COc1cc(-n2c(C)nc3cc(C(=O)NCCN4CCOCC4)ccc32)cc(OC)c1OC	-0.57
O=Cc1ccc(OC(=O)c2cc(Cl)nc3ccccc23)cc1	-0.764

Structure (SMILES)	z-score
Cc1cc(C)c2cccc(NC(=S)NC(=O)c3ccccc3)c2n1	0.2
Cc1ccc(C(=O)NNC(=S)NC(=O)c2ccc(Cl)cc2)cc1	7.64 (active)
O=C(CSc1ccsc1[N+](=O)[O-])N1CCN(c2ccccc2)CC1	-0.247
CCN(CC(O)COc1ccc(OCC(O)CN(CC)C2CCCCC2)cc1)C1CCCCC1 (stereo unspecified)	2.32
CCOC(=O)C1CCCN(C(=O)c2cc3c(C)nc4ccccc4c3o2)C1 (stereo unspecified)	-0.243
Oc1[nH]c2ccccc2c1N=NC(=S)NCC1CCCO1 (stereo unspecified)	3.01 (active)
CC(C)c1ccc(S(=O)(=O)c2nnn3c2nc(N2CCCCC2)c2ccccc23)cc1	-0.645
O=C(Nc1cccc(Cl)c1)Nc1nnc(-c2ccncc2)s1	-0.194
CCCCN(C)CCNC(=O)Cn1ncc2c(=O)oc3ccc(C)cc3c21	-0.464
Cc1cccc(C(=O)NC(=S)NNC(=O)c2cccs2)c1	5.42 (active)
S=c1[nH]nc(-c2cccnc2)n1C1CCCCC1	0.738
COc1ccc2nc(N)sc2c1	0.0701
O=C(Nc1ccccc1N1CCOCC1)c1cccs1	0.511
O=S(=O)(c1ccccc1)c1nc(-c2ccccc2)oc1N1CCCCC1	-0.0433
Cc1ccc(Cl)cc1NC1=C/C(=N\S(=O)(=O)c2cccs2)c2ccccc2C1=O	-0.209
O=C(NCCO)NC(=S)c1ccccc1	-0.169
Cc1cc(C)n(-c2ccc(C(=O)OCC(=O)Nc3ccc(Cl)cc3[N+](=O)[O-])cc2)n1	-0.362
CCOc1ccc(OCC)c(NC(=O)c2[nH]c(C)c(C(C)=O)c2C)c1	0.862
Cc1ccc(S(=O)(=O)Cc2nc3ccccc3c(=O)[nH]2)cc1	-0.19
Cc1ccc(S(=O)(=O)NCCCCCC(=O)N(C)C)cc1	2.19
COc1ccc(CCn2c(=N)c(C(=O)NCc3ccco3)cc3c(=O)n4ccccc4nc32)cc1	0.369
O=C(NNC(=S)Nc1ccccc1)C1CC1	-0.336
CC1(C)CC(=O)CC(=Nc2ccc(C(=O)O)cc2)C1	2.15
CCc1ccc(NC(=O)CCn2c(=O)oc3ccccc32)cc1	0.0251

Structure (SMILES)	z-score
CCN(CC)C(=O)C(=O)N/N=C/c1cccs1	-0.0972
CC1=NN(C(=S)Nc2ccccc2)C(c2ccccc2)C1 (stereo unspecified)	0.129
CCN1CCN(C(=S)NCc2ccc(C)cc2)CC1	0.0391
Cc1cccc(NC(=O)c2cc3ccccc3o2)c1	-1.37
O=C(Nc1nc(-c2cc3ccccc3oc2=O)cs1)c1ccc(Br)o1	13.7 (active)
Cc1cc(N2CCOCC2)nc2ccc(NC(=O)CCC(=O)N3CCCC(C)C3)cc12 (stereo unspecified)	2.7
CN(C(=O)c1ccc2c(c1)C(=O)N(CCC1=CCCCC1)C2=O)C1CCCCC1	0.422
Cc1ccc(NC(=S)N/N=C/c2c(Cl)cccc2Cl)c(C)c1	9.31 (active)
Cc1cccc(-n2c(-c3csc4ccccc34)n[nH]c2=S)c1	2.62
CC(C)OC(=O)n1c(=S)oc2ccccc21	-0.00387
COC(=O)c1ccc(CSc2nnc(Nc3ccc(OC)cc3)s2)o1	0.755
CCOC(=O)C1[C@H]2C(=O)N(CCCOC)C[C@]23C=C[C@H]1O3 (stereo partly specified)	-0.0146
O=C(Nn1cnnc1)c1cc2cc(Br)ccc2oc1=O	4.37 (active)
O=C(COC(=O)c1ccc2c(=O)n3c(nc2c1)CCC3)Nc1ccccc1F	-0.441
COc1ccc(N/N=C(/C(N)=O)C2=NC(C)(C)Cc3ccccc32)cc1	-0.381
CC(C)CCNC(=O)Cn1c(=O)oc2cc(S(=O)(=O)N3CCc4ccccc43)ccc21	-0.186
CN1CCN(C(=O)c2ccc3c(=O)n(Cc4ccco4)c(=S)[nH]c3c2)CC1	0.757
COC(=O)C(NNc1ccccc1)(NC(=O)c1cccc(F)c1)C(F)(F)F (stereo unspecified)	-0.19
OCCNc1nc(N2CCCC2)nc(N2CCCC2)n1	-0.968
CCC1(CC)C(=O)N(C)C(=O)NC1=NCc1ccccc1	0.146
